# Source: PubChem
# Rows were chosen to be rich in hits. Some 12% of all compounds tested hit in one or more screens of this group.
# Shiga inhibitor: Shiga toxin inhibition; inhibition, % at 38.7 µM; Vero cells, Shiga toxin protein synthesis inhibition reporter; 9.2% of 290,000 active; in the data active = inhibition mostly above about 28%, no sharp cut-off; inactive = mostly below about 43%
# MARV entry inh: inhibitors of Marburg virus binding or cell entry; 1.8% of 300,000 active; Marburg virus pseudotyped entry inhibition, cell reporter; Potency, µM (highest dose often 37.8 µM), usual class: inhibitors; calls by dose curve; tested in HEK293 cells
# LASV entry inh: blocks Lassa virus binding to or entry into cells. Lassa virus pseudotype entry inhibition, cell reporter. Potency, µM (series often up to 37.9 µM), hits mostly inhibitors. 1.2% of 300,000 active. AID 540256; calls by dose curve; tested in HEK293 cells; also: nearly all actives have a fitted effect of over 50% in size
# CHX counter: counter-screen for Shiga toxin inhibitors: cycloheximide protein synthesis inhibition; 12% of 300,000 active; max response, %; cell reporter, cycloheximide protein synthesis inhibition counterscreen; AID 2314; in the data active = max response mostly above about 13%, no sharp cut-off; inactive = mostly below about 14%; also: read at 38.3 µM for the half of the compounds with a filed dose
# Numbers stand for hits; 0 = inactive; ? = inconclusive; - = no result shown; + = active, no number; ! = not active in a repeat.
SMILES,Shiga inhibitor,MARV entry inh,LASV entry inh,CHX counter
CCCc1cc(C(=O)Nc2cc(OC)c(Cl)cc2OC)no1,0,-,-,0
CCOc1cc(/C=N/NC(=O)c2cccnc2)ccc1O,0,0,0,0
O=C(Nc1ccc(Cl)cc1)Nc1ccc2c(c1)OCO2,80,-,-,76
CCOC(=O)CSC1=C(C#N)C(c2ccccc2Cl)C(C(=O)OC)C(=O)N1 (stereo unspecified),0,0,?,0
O=C(Nc1nc(-c2cc(Cl)sc2Cl)cs1)c1cccs1,0,?,?,11.4
O=S(=O)(Nc1ccc(N2CCCCC2)cc1)c1cccs1,60,0,0,41
CC(C)(C)c1ccc(S(=O)(=O)NNC(=O)c2cc3ccccc3[nH]2)cc1,54,0,0,27
CCc1nnc(NC(=O)c2ccc3ccccc3n2)s1,70.0,-,-,45.1
O=C(c1ccncc1)N1N=C(c2ccc(Cl)cc2)CC1c1ccccc1O (stereo unspecified),116,?,?,45
C=C(C)CN(CC)C(=O)c1ccc(OC2CCN(S(=O)(=O)N(C)C)CC2)cc1,55,-,-,38
COc1nc(C)ccc1-c1noc(-c2ccco2)n1,81.2,0,0,39.4
CNS(=O)(=O)c1cc(-c2nn3c(C)nnc3c3ccccc23)ccc1C,-,-,0,-
CCOC(=O)c1cnc2cc(-c3ccc(Cl)cc3)nn2c1N,0,0,0,27
c1ccc(CN2CCC3(CC2)Nc2ccccc2CO3)cc1,0,0,0,0
Cc1ccc(OCc2cc(C(=O)N3CCc4[nH]cnc4C3c3ccccn3)no2)cc1C (stereo unspecified),0,0,0,0
COc1ccc(O)c(/C=N/N2CCCCC2)c1,83.0,?,0,53.7
CC(C)(CNC(=O)c1ccc(-c2cccc(C(F)(F)F)c2)o1)N1CCOCC1,-,0,0,-
COc1ccc2oc(=O)c(-c3nnc(-c4ccc(C)cc4)o3)cc2c1,-,-,0,-
CCN(Cc1ccccc1)C(=O)c1c(-c2ccccc2Cl)noc1C,0,?,0,0
Cc1ccc(S(=O)(=O)NC(C)C(=O)Nc2ccc3c(c2)OCO3)cc1 (stereo unspecified),0,?,0,0
CCOc1cc(-c2nc(-c3ccc(C)nc3OCC)no2)cc(OCC)c1OCC,0,0,0,0
COc1ccc(/C=N/N2CCN(Cc3ccccc3)CC2)cc1,0,-,-,0
O=C1NC(=Nc2ccccc2)SC1(CO)CO,0,0,0,0
CN=C(C)c1c(O)c2ccccc2oc1=O,0,0,?,18
C=CCn1c(SCC#N)nc2sc(CC)cc2c1=O,0,0,0,0
SMILES,Shiga inhibitor,MARV entry inh,LASV entry inh,CHX counter
Cc1cc(Cl)c(OCCOCCN2CCC(C)CC2)c(Br)c1,0,6.5µM,?,0
CCC(=O)Nc1ccccc1C(=O)C(=O)Nc1ccccc1,37.5,?,?,35.5
CC=C(C)[C@H](O)C[Si](C)(C)c1ccccc1,-,0,-,-
COC(=O)C1=C(C(=O)OC)[C@@H]2N(CC=C(C)C)c3ccccc3[C@@]23CCC(=O)N(Cc2cccc(C(F)(F)F)c2)C3=N1,-,0,?,-
COc1ccc(Cl)cc1N(CC(=O)N1CCCC1)S(C)(=O)=O,0,?,0,0
O=C(CCCC[C@@H]1SC[C@H]2NC(=O)N[C@H]12)Nc1ccc(C(=O)O)cc1,0,-,-,0
CC(C)OC(=O)CSc1nnc(-c2ccc(Cl)cc2Cl)o1,0,0,0,0
Brc1ccc(-c2csc(/N=C/N3CCOCC3)n2)cc1,0,?,?,36
c1ccc(-c2nc(-c3cccnc3)cs2)cc1,51.6,-,-,46.1
Cc1nonc1C(=O)N/N=C/c1ccc([N+](=O)[O-])o1,88.4,-,-,45.9
CC(NS(=O)(=O)c1cccc(Cl)c1)C(=O)Nc1ccc(-c2nc3ccccc3s2)cc1 (stereo unspecified),0,?,0,38
CCCOc1ccc(N2C(=O)C[C@@H](N(Cc3ccc(S(N)(=O)=O)cc3)C(=O)CC)C2=O)cc1,-,0,-,-
COc1ccc(NC(=O)c2oc3ccccc3c2NC(=O)C2CC2)cc1OC,0,0,0,0
Cc1ccc(NC(=O)Cc2noc3ccccc23)c(C)c1,32,0,0,0
Cc1cc(/C=N\NC(=O)c2cccs2)c(C)n1-c1ccc2ncccc2c1,135,?,10µM,40
Clc1ccsc1-c1ccc2ccccc2n1,107,?,?,57
O=[N+]([O-])c1cccc(S(=O)(=O)N/N=C\c2ccc3c(c2)OCO3)c1,75,0,0,43
N#CC(C#N)[C@@H](c1ccsc1)c1c(-c2ccccc2)[nH][nH]c1=O,-,0,-,-
O=C(COC(=O)c1cc(-c2ccccc2Cl)nc2ccccc12)Nc1ncc(C(F)(F)F)cc1Cl,0,0,0,0
Cc1ccccc1-n1nc(C)c2cc(C(=O)N3CCN(S(=O)(=O)c4ccc(F)cc4)CC3)sc21,0,20.6µM!,?,0
CC(C)(C)C(=O)/C(C#N)=C/c1cccs1,0,0,?,0
O=C(Nc1ccccc1)c1nnn(Cc2ccccc2)c1NC(=O)C(F)(F)F,79,?,0,45
O=c1[nH]c(-c2ccco2)nc2sc3c(c12)CCCC3,91,?,?,51
Cc1ccc(/C(O)=C/C(=O)C(=O)NNC(=O)C(O)(c2ccccc2)c2ccccc2)cc1,0,0,0,0
CCCNC(=O)c1cccc(COc2ccccc2OC)c1,123.3,-,-,49.9
SMILES,Shiga inhibitor,MARV entry inh,LASV entry inh,CHX counter
CN(Cc1cccc2cnccc12)C(=O)CCc1nnc(CCc2ccccc2)o1,47,0,0,37
CCOc1ccc(NC(=O)C2CCN(S(=O)(=O)c3ccc4c(c3)NC(=O)C(C)S4)CC2)cc1 (stereo unspecified),0,-,-,0
O=C(CCCn1c(=S)[nH]c2ccsc2c1=O)Nc1ccc2c(c1)OCCO2,98.4,0,-,39.0
COc1ccc(NC(=O)C(NC(=O)c2ccc(C)cc2)c2ccccc2)cc1 (stereo unspecified),49,-,-,25
CC(=O)C1=C(C)N(Cc2ccccc2)C(=O)NC1c1cccc(C(F)(F)F)c1 (stereo unspecified),-,0,-,-
COC(=O)C1=C(C)N(Cc2ccccc2)C(=NCCc2cccnc2)NC1c1ccc(Br)cc1 (stereo unspecified),-,0,?,-
C[C@H]1CC[C@H]2C(=O)O[C@H](COc3ccc(C(C)(C)C)cc3)CN2[C@@H]1c1ccc(Br)cc1,-,0,-,-
COc1ccccc1-n1cnc2cc(NCc3ccco3)ccc21,0,?,0,0
Nc1ccc(-c2cc3ccccc3oc2=O)cc1,0,?,0.71µM,0
O=C(c1cc(F)ccc1F)N1CCC(N2CCC(C(=O)N3CCCC3)CC2)CC1,0,?,0,17
O=C(OCc1ccccc1)c1ccc2c(c1)-c1ccccc1C2=O,27,0,?,16
CCOC(=O)c1cc(-c2ccccc2)sc1N,58.6,?,0,36.5
O=C1C=C(N2CCOCC2)c2ccccc2C1=O,-,2.5µM,?,0
CCOC(=O)C1CCN(C(=S)Nc2cccc(C)c2)CC1,0,0,0,0
CC(C)c1cc(C(=O)NNC(=S)NC2CCCCC2)cs1,51,0,?,32
O=C(CSc1ccc2nnc(-c3cccnc3)n2n1)Nc1ccc(F)cc1F,0,0,0,0
COc1ccc(Nc2nnc(SCC(=O)NC(=O)Nc3ccc4c(c3)OCCO4)s2)cc1,0,-,-,14.9
CN(C)C1(CNC(=O)COc2cccc(Cl)c2)CCCCC1,-,?,0,-
